From PubChem BioAssay (NCATS) come the findings set out here.

Assay [1] has as its target Cytochrome P450 2C9 (Homo sapiens) (UniProt P11712). Kind of assay: qHTS Assay for Inhibitors and Substrates of Cytochrome P450 2C9 (AID 883). Note: % is set by controls: 0 for no effect and ±100 for the full control effect; nearly all actives have a fitted effect of over 60% in size. The method in brief:
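Luminescent read-out of deoxyluciferin hydroxylation, normalized to 57uM sulphaphenazole (AC100). Reaction: 10nM enzyme, 100uM Luciferin-H (equal to KM), 25mM KPO4, 10 min compound preincubation, then 60 min with NADPH regeneration, both at 37C.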
(In general: Quantitative high-throughput screening tests each substance at several concentrations.)

Assay [2] concerns the target Cytochrome P450 3A4 (Homo sapiens) (UniProt P08684). Kind of assay: qHTS Assay for Inhibitors and Substrates of Cytochrome P450 3A4 (AID 884). Note: % is set by controls: 0 for no effect and ±100 for the full control effect; nearly all actives have a fitted effect of over 50% in size. The method in brief:
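Luminescent readout of luciferin produced by CYP3A4 (20 nM) dealkylation of Luciferin-PPXE, 25 uM (its KM). NADPH-driven reaction ran 60 min at RT after 10 min compound preincubation; data scaled to 57 uM ketoconazole as 100% inhibition.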

The target is the same in assay [3]. As to the kind of experiment: qHTS Assay for Activators of Cytochrome P450 3A4 (AID 885). Note: potency is the fitted concentration of half-maximal effect; nearly all actives have a fitted effect of over 65% in size. The essentials:
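CYP3A4 activity: Luciferin-PPXE O-dealkylation, 25uM substrate, 200mM KPO4, RT throughout. Read-out is luciferase luminescence; higher values reflect activation.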

Assay [4] has as its target Cytochrome P450 2D6 (Homo sapiens) (UniProt P10635). Kind of assay: qHTS Assay for Inhibitors and Substrates of Cytochrome P450 2D6 (AID 891). Note: potency is the fitted concentration of half-maximal effect; nearly all actives have a fitted effect of over 60% in size. The method in brief:
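Luminescent read-out of luciferin formed by 5 nM human CYP2D6 demethylating 30 uM Luciferin-ME EGE (Km level) over 60 min at room temperature after NADPH regeneration addition. Data normalized to full inhibition by 1.43 uM quinidine.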

Assay [5] in a line: qHTS Assay for Identification of Small Molecule Antagonists for Thrombopoietin (TPO) Signaling Pathway (AID 918). Note: potency is the fitted concentration of half-maximal effect; nearly all actives have a fitted effect of over 60% in size. The settings on record: TPO-dependent cell signaling reporter, antagonist mode. The essentials:
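Inhibitors of TPO signaling are sought by stimulating IL-3-starved murine Ba/F3 cells (human TPO receptor, Glycoprotein IIb-driven luciferase) with TPO at its EC50 of 26 pM alongside compound. After 24 hrs at 37 C, reporter luminescence is measured.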

The target in assay [6] is Muscarinic acetylcholine receptor M1 (Rattus norvegicus) (UniProt P08482). As to the kind of experiment: qHTS Assay for Antagonists of Acetylcholine Muscarinic M1 Receptor: Kinetic Measurement of Intracellular Calcium Response (AID 943). Note: potency is the fitted concentration of half-maximal effect; nearly all actives have a fitted effect of over 75% in size. The method in brief: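 Antagonism is measured as inhibition of the carbachol-evoked calcium rise in CHO cells transfected with rat M1. Cells are dye-loaded, exposed to compound for 10 min, then stimulated with 100 nM carbachol (EC80).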

Assay [7] deals with Alpha-galactosidase (Coffea arabica) (UniProt Q42656). Kind of assay: Counterscreen for Glucocerebrosidase Inhibitors: qHTS Assay for Coffee Bean alpha-Galactosidase at pH 4.5 (AID 957).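 Note: plate controls were enzyme alone for no effect and no enzyme for full effect.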 The method in brief:
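Enzyme is added first (2 nM final), then compounds titrated from 0.7 nM to 77 uM, then 80 uM 4-methylumbelliferyl alpha-D-galactopyranoside; after 20 min at room temperature a pH 10 NaOH/glycine stop precedes fluorescence reading at 365/440 nm.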
For orientation: The purpose of a counterscreen is to sort out artefacts and off-target activity.

Assay [8] has the same target. As to the kind of experiment: Counterscreen for Glucocerebrosidase Inhibitors: qHTS Assay for Coffee Bean alpha-Galactosidase at pH 5.9 (AID 998).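 Note: plate controls were uninhibited enzyme for no effect and no-enzyme basal signal for full effect.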 The essentials:
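Fluorogenic 4-MU substrate hydrolysis, 80 uM substrate and 2 nM coffee bean alpha-galactosidase, pH 5.9 citrate buffer, 20 min at room temperature, then NaOH/glycine stop. Titration 0.7 nM–77 uM, normalized to no-enzyme and enzyme controls, AC50 via Hill equation.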

Assay [9] is described as follows: qHTS Assay for Lipid Storage Modulators (AID 1519; calls by dose curve; for activity change, negative = inhibition: % is set by controls: 0 for no effect and ±100 for the full control effect). The settings on record: Drosophila S3 cells, BODIPY lipid droplet/cell ratio, laser cytometry, cells loaded with oleic acid. The essentials: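 Cells seeded at 5,000 per well were treated with compounds over a concentration series and loaded with oleic acid (400 uM, as added). Lipid droplet fluorescence (488 nm excitation, 500-530 nm channel) was read by laser-scanning cytometry and normalized to 20 uM Triacsin C.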

A short description of assay [10]: qHTS for differential inhibitors of proliferation of Plasmodium falciparum line 7G8 (AID 1815).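 Note: potency is the fitted concentration of half-maximal effect; parasite growth measured after three days of incubation.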
Assay [11] can be described thus: qHTS for differential inhibitors of proliferation of Plasmodium falciparum line GB4 (AID 1816).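 Note: potency is the fitted concentration of half-maximal effect; parasite growth measured after 72 h incubation.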 The settings on record: Potency: Plasmodium falciparum GB4 proliferation inhibition.
Assay [12] is described as follows: qHTS for differential inhibitors of proliferation of Plasmodium falciparum line 3D7 (AID 1876). Note: potency is the fitted concentration of half-maximal effect.
Assay [13] in a line: qHTS for differential inhibitors of proliferation of Plasmodium falciparum line D10 (AID 1877).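 Note: potency is the fitted concentration of half-maximal effect; parasites grown with compound for 72 h before DNA staining.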
Assay [14] in a line: qHTS for differential inhibitors of proliferation of Plasmodium falciparum line Dd2 (AID 1882). Note: potency is the fitted concentration of half-maximal effect; nearly all actives have a fitted effect of over 65% in size. As to conditions: Potency: Plasmodium falciparum Dd2 proliferation inhibition. The essentials:
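SYBR Green DNA fluorescence (ex 485, em 535 nm) after overnight lysis quantifies parasite growth; compound exposure lasted 72 h at 37 C on infected red cells at 2.5% hematocrit, 0.3% parasitemia (final). Artemisinin 0.29 uM and vehicle wells define normalization.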

Assay [15] can be described thus: qHTS for differential inhibitors of proliferation of Plasmodium falciparum line W2 (AID 1883).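 Note: potency is the fitted concentration of half-maximal effect; parasites grown with compound for 72 h before lysis and staining.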 The settings on record: Potency: Plasmodium falciparum W2 proliferation inhibition.
Assay [16] is described as follows: qHTS for differential inhibitors of proliferation of Plasmodium falciparum line HB3 (AID 1886).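 Note: potency is the fitted concentration of half-maximal effect; parasites grown with compound for 72 h before SYBR Green readout.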 The settings on record: Potency: Plasmodium falciparum HB3 proliferation inhibition.
Assay [17] can be described thus: High Content Imaging Cell-Based qHTS for Inhibitors of the mTORC1 Signaling Pathway in MEF Cells (AID 2667). Note: potency is the fitted concentration of half-maximal effect. The essentials: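 Tsc2-/-, p53-/- MEFs stably re-expressing WT Tsc2, grown in DMEM + 10% FBS, were treated with compounds for 24 hrs at 37 degree Celsius, fixed, and stained with Alexa-488 phospho-rpS6 Ser235/236 antibody plus Hoechst; results given as % positive cells.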

The target in assay [18] is M-phase phosphoprotein 8 (Homo sapiens) (UniProt Q99549). As to the kind of experiment: qHTS Validation Assay for Inhibitors for MPP8 Chromodomain Interactions with Methylated Histone Tails (AID 488949).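 Note: AlphaScreen signal from MPP8 chromodomain bound to biotinylated H3K9me3 peptide; top concentration of the series differs between compounds; % is set by controls: 0 for no effect and ±100 for the full control effect; nearly all actives have a fitted effect of over 55% in size.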 The method in brief: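 AlphaScreen proximity signal from streptavidin donor and Ni-chelate acceptor beads (10 ug/mL each) reported binding of MPP8 to trimethyl-K9 H3(1-18) peptide, both at 50 nM. The complex formed 30 min before a 30 min compound exposure at room temperature, in PBS pH 7.4.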

Assay [19] has as its target D(1A) dopamine receptor (Homo sapiens) (UniProt P21728). Kind of assay: HTS Assay for Allosteric Agonists of the Human D1 Dopamine Receptor: Primary Screen for Potentiators (AID 488982). Note: 0% is about no effect. The method in brief:
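Calcium flux in an inducible, force-coupled HEK293 Trex D1 line (overnight at 30 C): agonist mode is the 180 s kinetic read after compound; potentiator mode is the following 180 s read after dopamine at EC20.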

Assay [20] can be described thus: Inducers of the Endoplasmic Reticulum Stress Response (ERSR) in human glioma: Validation (AID 504836). Note: 0% is about no effect. The method in brief: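 ERSR induction read as luciferase luminescence (Bright-Glo, 10 min at room temperature) in stably transfected human U87-MG glioma cells exposed to compounds for 16 h, using GRP78 as sensor.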
In assay [21] the target is Voltage-gated inwardly rectifying potassium channel KCNH2 (Homo sapiens) (UniProt Q12809). Kind of assay: qHTS Assay for Small Molecule Inhibitors of the Human hERG Channel Activity (AID 588834).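 Note: potency is the fitted concentration of half-maximal effect; lower thallium flux fluorescence means stronger hERG block; nearly all actives have a fitted effect of over 50% in size.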 The method in brief: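 hERG block measured as reduced thallium-dye (FluxOR) fluorescence after stimulation buffer addition, read over 2 min. Cells were hERG-BacMam-transduced U2OS exposed to compound ~10 min […]; concentration-response fitted with Hill equation for AC50.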

Assay [22] can be described thus: qHTS for Inhibitors of the Functional Ribonucleoprotein Complex (vRNP) of Lassa (LASV) Arenavirus: LASV Primary Screen - GLuc reporter signal (AID 1347082; calls by dose curve; tested in HEK293 reporter line; note: % is set by controls: 0 for no effect and ±100 for the full control effect; nearly all actives have a fitted effect of over 60% in size).
A short description of assay [23]: qHTS for Inhibitors of the Functional Ribonucleoprotein Complex (vRNP) of Lassa (LASV) Arenavirus: Viability assay - alamar blue signal for LASV Primary Screen (AID 1347083; calls by dose curve; tested in HEK293 reporter line; note: % is set by controls: 0 for no effect and ±100 for the full control effect; nearly all actives have a fitted effect of over 80% in size).
Assay [24] can be described thus: qHTS for Inhibitors of the Functional Ribonucleoprotein Complex (vRNP) of Lymphocytic Choriomeningitis Arenaviruses (LCMV): Viability assay - alamar blue signal for LCMV Primary Screen (AID 1347085; calls by dose curve; tested in HEK293 reporter line; note: % is set by controls: 0 for no effect and ±100 for the full control effect; nearly all actives have a fitted effect of over 80% in size).
Assay [25] addresses Nucleoprotein (Lymphocytic choriomeningitis virus (strain Armstrong)) (UniProt P09992). Kind of assay: qHTS for Inhibitors of the Functional Ribonucleoprotein Complex (vRNP) of Lymphocytic Choriomeningitis Arenaviruses (LCMV): LCMV Primary Screen - GLuc reporter signal (AID 1347086; calls by dose curve; note: % is set by controls: 0 for no effect and ±100 for the full control effect; nearly all actives have a fitted effect of over 70% in size).
Assay [26] is described as follows: Counterscreen qHTS for small molecule stabilizers of the endoplasmic reticulum resident proteome: GLuc-NoTag assay (AID 1508627).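 Note: SH-SY5Y cells given compound then 100 nM thapsigargin to empty ER calcium; 0% = thapsigargin alone and -100% = DMSO vehicle control.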 The essentials: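 Counterscreen line: SH-SY5Y-GLuc-NoTag cells, treated with compound 19 hr before a 4 hr, 100 nM thapsigargin calcium depletion. Secreted Gaussia luciferase in the medium was measured by luminescence after coelenterazine was added (0.07x final), with cells unlysed.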

A short description of assay [27]: Cell Viability qHTS for small molecule stabilizers of the endoplasmic reticulum resident proteome (AID 1508629).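 Note: human SH-SY5Y neuroblastoma cells carrying the GLuc-SERCaMP reporter; compound exposure about 46 h in total before the viability read; % is set by controls: 0 for no effect and ±100 for the full control effect.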 As to conditions: cell viability counter-screen, 100 nM thapsigargin for final 4 h.
The nature of assay [28]: Primary qHTS for small molecule stabilizers of the endoplasmic reticulum resident proteome: Secreted ER Calcium Modulated Protein (SERCaMP) assay (AID 1508630). Note: % is set by controls: 0 for no effect and ±100 for the full control effect. The method in brief:
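The SH-SY5Y reporter protocol was run at 3 concentrations up to 38.3 uM (primary) or 11 concentrations (follow-up): 16 h compound, 100 nM thapsigargin for 4 h, then extracellular luciferase luminescence.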

Results filed as inconclusive are left out. Activity calls are given as the source filed them. Unless noted, calls come from the whole dose curve; as a rule, active = well fitted curve in the direction sought with a large enough effect; inconclusive = small, poorly fitted or top-dose-only effect, or another doubt; inactive = no such curve, though single readings can be large; an effect the other way counts as inactive or inconclusive.

Nucleoprotein (Lymphocytic choriomeningitis virus (strain Armstrong)), sequence (P09992 whole entry, looked up): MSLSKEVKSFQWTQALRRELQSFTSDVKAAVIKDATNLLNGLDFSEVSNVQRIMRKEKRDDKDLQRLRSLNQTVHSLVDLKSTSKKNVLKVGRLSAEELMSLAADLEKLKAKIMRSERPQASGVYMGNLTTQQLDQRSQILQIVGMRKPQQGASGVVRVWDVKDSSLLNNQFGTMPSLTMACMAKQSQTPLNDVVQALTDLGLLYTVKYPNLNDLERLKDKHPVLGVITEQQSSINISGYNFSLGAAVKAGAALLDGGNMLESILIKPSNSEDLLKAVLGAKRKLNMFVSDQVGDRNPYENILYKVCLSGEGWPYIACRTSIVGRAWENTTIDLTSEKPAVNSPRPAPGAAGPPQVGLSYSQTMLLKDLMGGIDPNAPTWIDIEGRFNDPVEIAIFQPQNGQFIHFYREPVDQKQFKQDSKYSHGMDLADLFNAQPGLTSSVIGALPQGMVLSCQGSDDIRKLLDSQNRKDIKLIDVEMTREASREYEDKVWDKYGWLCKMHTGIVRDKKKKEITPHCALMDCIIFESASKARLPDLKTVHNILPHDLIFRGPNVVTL
Alpha-galactosidase (Coffea arabica), sequence (Q42656 whole entry, looked up): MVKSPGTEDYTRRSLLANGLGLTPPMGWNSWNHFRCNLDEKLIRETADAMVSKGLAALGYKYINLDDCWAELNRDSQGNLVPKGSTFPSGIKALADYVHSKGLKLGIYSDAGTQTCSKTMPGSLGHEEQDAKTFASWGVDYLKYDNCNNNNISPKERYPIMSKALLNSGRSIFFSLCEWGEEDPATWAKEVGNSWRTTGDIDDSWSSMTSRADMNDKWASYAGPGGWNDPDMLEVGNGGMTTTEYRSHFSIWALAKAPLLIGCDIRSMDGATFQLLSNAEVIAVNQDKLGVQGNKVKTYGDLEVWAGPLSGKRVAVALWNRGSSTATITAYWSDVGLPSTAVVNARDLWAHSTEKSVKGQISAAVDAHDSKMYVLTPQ
Cytochrome P450 3A4 (Homo sapiens), sequence (P08684 whole entry, looked up): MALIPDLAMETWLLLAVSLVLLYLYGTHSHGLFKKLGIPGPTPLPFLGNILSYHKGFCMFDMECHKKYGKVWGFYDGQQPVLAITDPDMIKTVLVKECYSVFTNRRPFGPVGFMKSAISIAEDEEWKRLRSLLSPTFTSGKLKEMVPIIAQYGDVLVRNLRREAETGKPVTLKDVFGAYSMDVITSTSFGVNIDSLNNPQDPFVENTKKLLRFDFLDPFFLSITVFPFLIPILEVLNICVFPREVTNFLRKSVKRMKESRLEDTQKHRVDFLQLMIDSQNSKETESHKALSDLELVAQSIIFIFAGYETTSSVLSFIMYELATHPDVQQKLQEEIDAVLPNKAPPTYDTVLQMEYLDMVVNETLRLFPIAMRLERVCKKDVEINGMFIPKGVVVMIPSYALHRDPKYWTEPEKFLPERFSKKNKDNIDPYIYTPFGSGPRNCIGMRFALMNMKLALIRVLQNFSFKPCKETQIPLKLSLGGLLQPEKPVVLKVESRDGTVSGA
Muscarinic acetylcholine receptor M1 (Rattus norvegicus), sequence (P08482 whole entry, looked up): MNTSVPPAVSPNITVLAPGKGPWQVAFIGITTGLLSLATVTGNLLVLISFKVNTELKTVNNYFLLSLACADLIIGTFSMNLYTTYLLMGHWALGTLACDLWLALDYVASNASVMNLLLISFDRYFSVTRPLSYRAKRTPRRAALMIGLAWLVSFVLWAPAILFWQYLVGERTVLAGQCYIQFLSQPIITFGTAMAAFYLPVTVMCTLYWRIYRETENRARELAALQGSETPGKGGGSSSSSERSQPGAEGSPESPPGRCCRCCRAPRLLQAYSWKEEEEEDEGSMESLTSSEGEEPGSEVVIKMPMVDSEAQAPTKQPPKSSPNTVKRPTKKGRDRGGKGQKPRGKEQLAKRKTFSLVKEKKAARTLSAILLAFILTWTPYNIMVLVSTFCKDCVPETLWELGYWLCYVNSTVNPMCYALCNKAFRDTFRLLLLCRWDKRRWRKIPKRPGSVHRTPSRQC
Voltage-gated inwardly rectifying potassium channel KCNH2 (Homo sapiens), sequence (Q12809 whole entry, looked up): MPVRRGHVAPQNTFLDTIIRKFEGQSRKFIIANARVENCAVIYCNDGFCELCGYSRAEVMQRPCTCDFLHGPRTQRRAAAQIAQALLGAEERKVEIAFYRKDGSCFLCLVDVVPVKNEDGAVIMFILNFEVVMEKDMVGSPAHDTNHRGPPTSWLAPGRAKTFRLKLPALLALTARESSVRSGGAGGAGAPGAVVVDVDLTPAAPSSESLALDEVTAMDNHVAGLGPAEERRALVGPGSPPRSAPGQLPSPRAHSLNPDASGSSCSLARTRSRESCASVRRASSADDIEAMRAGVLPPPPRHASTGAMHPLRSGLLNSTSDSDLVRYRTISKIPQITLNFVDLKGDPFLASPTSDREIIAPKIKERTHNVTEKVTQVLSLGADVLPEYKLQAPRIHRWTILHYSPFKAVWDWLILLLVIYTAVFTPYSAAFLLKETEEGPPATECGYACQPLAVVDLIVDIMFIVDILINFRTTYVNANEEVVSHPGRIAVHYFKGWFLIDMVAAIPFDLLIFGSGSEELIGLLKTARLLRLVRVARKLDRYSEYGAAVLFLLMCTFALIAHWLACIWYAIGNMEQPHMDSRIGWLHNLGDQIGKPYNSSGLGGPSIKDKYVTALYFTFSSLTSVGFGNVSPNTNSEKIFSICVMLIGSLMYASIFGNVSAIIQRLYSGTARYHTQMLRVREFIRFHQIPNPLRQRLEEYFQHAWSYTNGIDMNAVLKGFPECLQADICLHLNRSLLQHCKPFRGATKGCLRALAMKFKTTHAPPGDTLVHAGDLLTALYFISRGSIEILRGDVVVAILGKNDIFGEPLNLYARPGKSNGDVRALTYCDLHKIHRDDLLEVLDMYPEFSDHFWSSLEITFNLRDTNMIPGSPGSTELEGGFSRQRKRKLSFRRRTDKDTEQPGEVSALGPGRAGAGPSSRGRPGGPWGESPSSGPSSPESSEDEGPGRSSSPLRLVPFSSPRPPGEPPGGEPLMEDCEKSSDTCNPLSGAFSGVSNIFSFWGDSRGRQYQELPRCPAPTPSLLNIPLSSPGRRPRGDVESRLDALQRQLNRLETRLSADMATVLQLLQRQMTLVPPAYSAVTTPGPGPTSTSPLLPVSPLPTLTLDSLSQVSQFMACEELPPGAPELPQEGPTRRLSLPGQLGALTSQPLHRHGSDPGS
Cytochrome P450 2D6 (Homo sapiens), sequence (P10635 whole entry, looked up): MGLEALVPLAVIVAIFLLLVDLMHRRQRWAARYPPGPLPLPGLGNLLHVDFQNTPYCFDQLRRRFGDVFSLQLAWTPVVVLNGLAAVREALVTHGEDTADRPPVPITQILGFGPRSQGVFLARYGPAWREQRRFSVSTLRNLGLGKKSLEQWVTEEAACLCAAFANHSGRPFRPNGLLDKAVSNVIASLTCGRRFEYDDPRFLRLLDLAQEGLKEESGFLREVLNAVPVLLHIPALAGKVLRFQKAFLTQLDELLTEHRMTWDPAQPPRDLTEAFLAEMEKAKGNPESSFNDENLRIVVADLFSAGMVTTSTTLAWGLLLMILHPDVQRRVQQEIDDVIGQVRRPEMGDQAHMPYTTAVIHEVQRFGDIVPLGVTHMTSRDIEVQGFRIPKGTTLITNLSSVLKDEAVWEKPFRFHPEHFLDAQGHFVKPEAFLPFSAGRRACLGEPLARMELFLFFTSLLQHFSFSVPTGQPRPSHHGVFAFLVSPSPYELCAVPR
M-phase phosphoprotein 8 (Homo sapiens), sequence (Q99549 whole entry, looked up): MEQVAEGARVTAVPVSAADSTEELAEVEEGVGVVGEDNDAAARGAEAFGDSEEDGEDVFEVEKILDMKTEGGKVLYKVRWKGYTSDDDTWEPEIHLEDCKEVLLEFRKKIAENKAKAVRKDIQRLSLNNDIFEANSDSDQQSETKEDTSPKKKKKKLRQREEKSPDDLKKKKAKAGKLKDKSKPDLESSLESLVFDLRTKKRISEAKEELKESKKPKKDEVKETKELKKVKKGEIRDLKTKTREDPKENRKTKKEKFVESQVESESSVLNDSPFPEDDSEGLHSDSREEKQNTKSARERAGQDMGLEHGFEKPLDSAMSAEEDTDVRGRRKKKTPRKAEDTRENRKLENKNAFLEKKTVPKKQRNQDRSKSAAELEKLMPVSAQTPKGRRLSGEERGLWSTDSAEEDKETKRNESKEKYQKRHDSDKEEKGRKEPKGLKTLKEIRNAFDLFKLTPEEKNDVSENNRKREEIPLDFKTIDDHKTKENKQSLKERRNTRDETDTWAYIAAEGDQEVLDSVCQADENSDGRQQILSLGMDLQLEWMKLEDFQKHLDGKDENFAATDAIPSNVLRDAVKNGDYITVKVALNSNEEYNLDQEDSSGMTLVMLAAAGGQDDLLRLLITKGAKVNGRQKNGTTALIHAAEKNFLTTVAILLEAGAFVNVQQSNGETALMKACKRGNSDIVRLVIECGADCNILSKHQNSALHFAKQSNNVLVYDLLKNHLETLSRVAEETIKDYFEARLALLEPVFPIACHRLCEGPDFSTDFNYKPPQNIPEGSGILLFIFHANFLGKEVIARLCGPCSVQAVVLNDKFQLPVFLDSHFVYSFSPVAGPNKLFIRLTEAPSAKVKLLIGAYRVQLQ
Cytochrome P450 2C9 (Homo sapiens), sequence (P11712 whole entry, looked up): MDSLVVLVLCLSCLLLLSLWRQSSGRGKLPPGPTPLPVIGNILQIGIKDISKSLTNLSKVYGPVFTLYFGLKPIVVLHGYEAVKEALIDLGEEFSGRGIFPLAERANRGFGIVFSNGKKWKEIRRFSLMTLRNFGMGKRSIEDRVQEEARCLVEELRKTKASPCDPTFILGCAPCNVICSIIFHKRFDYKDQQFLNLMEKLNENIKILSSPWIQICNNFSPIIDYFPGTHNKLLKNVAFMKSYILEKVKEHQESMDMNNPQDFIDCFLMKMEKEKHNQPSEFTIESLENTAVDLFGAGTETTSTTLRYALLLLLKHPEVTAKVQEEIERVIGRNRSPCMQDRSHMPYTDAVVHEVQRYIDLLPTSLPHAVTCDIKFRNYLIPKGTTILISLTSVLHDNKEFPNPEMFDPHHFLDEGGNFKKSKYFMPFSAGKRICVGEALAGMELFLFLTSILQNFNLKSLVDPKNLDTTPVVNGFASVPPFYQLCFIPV

As for `OC1(c2ccc(Cl)cc2)CCN(Cc2c[nH]c3ccccc23)CC1`, the Potency result in assay [1], in assay [2], in [18], in assay [19], in [22] and in assay [23] was “inactive” in each case. For the same molecule, the Potency result in [24] and in [25] was “inactive” each time. The Potency was 2.51 µM (active) in [3]; 0.316 µM (active) in [4]; 10 µM (active) in assay [5]; 11.2 µM (active) in [6]; 7.08 µM (active) in [10]; 8.91 µM (active) in assay [11]. In addition, the Potency in assay [12] is 5.01 µM (active); in assay [13], 10 µM (active); in assay [14], 11.2 µM (active); in assay [15] it was 3.98 µM (active); in assay [16], 10 µM (active); in assay [17], 2.33 µM (active). The Potency in [21] is 0.794 µM (active). Also, the molecule was classed as inactive in [7], in assay [8] and in assay [20]. For the same molecule, in [9] (at 57.5 µM (top of the series)), the activity change, negative = inhibition is 1.03% (inactive). The max response was -29.2% in [9] (measured here: cell count channel max response) and -25.1% in [9] (measured here: lipid channel max response).
Turning to `CN1C2CCC1CC(OC(=O)C1CCC(C(=O)OC3CC4CCC(C3)N4C)(c3ccccc3)c3ccccc31)C2` (stereo not drawn), the Potency entry in assay [22], in [23], in [24], in assay [25] and in [26] was “inactive” throughout. The max response in [27] is -2.96% (inactive).
With `O=C1CCC[C@H]2[C@H]3CCCN4CCCC(=CN12)[C@@H]34`, the Potency entry in assay [22], in assay [23], in assay [24], in assay [25] and in assay [28] was “inactive” each time.
